# Reference: article PMC5540273 (PLoS ONE, 2017)
# “And” between values parts separate entries of the source, which are not always exact repeats. Identical values can stand only once. Like-named read-outs stand apart in the source and are kept apart here.
# Tests used:
# [1] = system: T1, RSK2(Kin.Dom.1-N-terminal); settings: concentration: 1 μM, replicates: in singlicate, n = 1
# T1 construct: gene RPS6KA3
# [2] = system: T2, RSK2(Kin.Dom.2-C-terminal); settings: concentration: 1 μM, replicates: in singlicate, n = 1
# T2 construct: gene RPS6KA3
# [3] = system: T3, RSK3(Kin.Dom.1-N-terminal); settings: concentration: 1 μM, replicates: in singlicate, n = 1
# T3 construct: gene RPS6KA2
# [4] = system: T4, RSK3(Kin.Dom.2-C-terminal); settings: concentration: 1 μM, replicates: in singlicate, n = 1
# T4 construct: gene RPS6KA2
# [5] = system: T5, RSK4(Kin.Dom.1-N-terminal); settings: concentration: 1 μM, replicates: in singlicate; n = 1
# T5 construct: gene RPS6KA6
# [6] = system: T6, RSK4(Kin.Dom.2-C-terminal); settings: concentration: 1 μM, replicates: in singlicate, n = 1
# T6 construct: gene RPS6KA6
# S6K1 = settings: concentration: 1 μM, replicates: in singlicate, n = 1
# SBK1 = settings: concentration: 1 μM, replicates: in singlicate, n = 1
# SGK2 = settings: concentration: 1 μM, replicates: in singlicate, n = 1
# SGK3 = settings: concentration: 1 μM, replicates: in singlicate, n = 1
# SGK = settings: concentration: 1 μM, replicates: in singlicate, n = 1
# SIK2 = settings: concentration: 1 μM, replicates: in singlicate, n = 1
# SIK = settings: concentration: 1 μM, replicates: in singlicate, n = 1
# SLK = settings: concentration: 1 μM, replicates: in singlicate; n = 1
# SNARK = system: T7, SNARK; settings: concentration: 1 μM, replicates: in singlicate, n = 1
# T7 construct: gene NUAK2
# SNRK = settings: concentration: 1 μM, replicates: in singlicate, n = 1
# SRC = settings: concentration: 1 μM, replicates: in singlicate; n = 1
# SRMS = settings: concentration: 1 μM, replicates: in singlicate, n = 1
# SRPK1 = settings: concentration: 1 μM, replicates: in singlicate, n = 1
# SRPK2 = settings: concentration: 1 μM, replicates: in singlicate, n = 1
# 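Further: KINOMEscan kinase panel screen.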
compound,measurement,setting,value
Cc1cccc(-c2nc(Nc3ccc4ncsc4c3)c3ccccc3n2)n1 [GW867588],%Inh,[1],8%
same,%Inh,[2],0%
same,%Inh,[3],0%
same,%Inh,[4],9%
same,%Inh,[5],6%
same,%Inh,[6],8%
same,%Inh,S6K1,0%
same,%Inh,SBK1,19%
same,%Inh,SGK2,0%
same,%Inh,SGK3,0%
same,%Inh,SGK,5%
same,%Inh,SIK2,0%
same,%Inh,SIK,10%
same,%Inh,SLK,7%
same,%Inh,SNARK,6%
same,%Inh,SNRK,0%
same,%Inh,SRC,7%
same,%Inh,SRMS,8%
same,%Inh,SRPK1,0%
same,%Inh,SRPK2,0%
COc1cc2c(cc1OC[C@@H](O)CO)ncc1c3ccc(C#N)cc3[nH]c21,%Inh,[1],80%
same,%Inh,[2],0%
same,%Inh,[3],11%
same,%Inh,[4],11%
same,%Inh,[5],88%
same,%Inh,[6],18%
same,%Inh,S6K1,40%
same,%Inh,SBK1,71%
same,%Inh,SGK2,0%
same,%Inh,SGK3,38%
same,%Inh,SGK,47%
same,%Inh,SIK2,65%
same,%Inh,SIK,21%
same,%Inh,SLK,0%
same,%Inh,SNARK,89%
same,%Inh,SNRK,58%
same,%Inh,SRC,0%
same,%Inh,SRMS,0%
same,%Inh,SRPK1,0%
same,%Inh,SRPK2,0%
CC(C)(CN)c1nc(-c2ccc(Cl)c(O)c2)c(-c2ccncc2)[nH]1.O=C(O)C(F)(F)F [SB-477794],%Inh,[1]; 1 µM,0% and 11%
same,%Inh,[2]; 1 µM,36% and 27%
same,%Inh,[3]; 1 µM,6% and 2%
same,%Inh,[4]; 1 µM,0% and 2%
same,%Inh,[5],0%
same,%Inh,[6]; 1 µM,90.6% and 89%
same,%Inh,S6K1; 1 µM,43% and 37%
same,%Inh,SBK1; 1 µM,5% and 6%
same,%Inh,SGK2; 1 µM,2% and 0%
same,%Inh,SGK3; 1 µM,0% and 7%
same,%Inh,SGK; 1 µM,23% and 3%
same,%Inh,SIK2; 1 µM,78% and 71%
same,%Inh,SIK; 1 µM,21% and 33%
same,%Inh,SLK,99.3%
same,%Inh,SNARK; 1 µM,0% and 7%
same,%Inh,SNRK; 1 µM,11% and 0%
same,%Inh,SRC,99.9%
same,%Inh,SRMS; 1 µM,0% and 15%
same,%Inh,SRPK1; 1 µM,17% and 42%
same,%Inh,SRPK2; 1 µM,26% and 74%
Fc1ccc(-c2ncn(CCCN3CCOCC3)c2-c2ccccn2)cc1 [SB-211742],%Inh,[1],0%
same,%Inh,[2],49%
same,%Inh,[3],0%
same,%Inh,[4],35%
same,%Inh,[5],0%
same,%Inh,[6],0%
same,%Inh,S6K1,0%
same,%Inh,SBK1,0%
same,%Inh,SGK2,0%
same,%Inh,SGK3,0%
same,%Inh,SGK,0%
same,%Inh,SIK2,0%
same,%Inh,SIK,11%
same,%Inh,SLK,23%
same,%Inh,SNARK,0%
same,%Inh,SNRK,0%
same,%Inh,SRC,0%
same,%Inh,SRMS,0%
same,%Inh,SRPK1,0%
same,%Inh,SRPK2,60%
CN(C1=C(c2ccccc2)C(=O)NC1=O)c1ccccc1 [SB-334860],%Inh,[1],4%
same,%Inh,[2],23%
same,%Inh,[3],14%
same,%Inh,[4],0%
same,%Inh,[5],0%
same,%Inh,[6],8%
same,%Inh,S6K1,2%
same,%Inh,SBK1,2%
same,%Inh,SGK2,0%
same,%Inh,SGK3,16%
same,%Inh,SGK,0%
same,%Inh,SIK2,5%
same,%Inh,SIK,7%
same,%Inh,SLK,10%
same,%Inh,SNARK,23%
same,%Inh,SNRK,0%
same,%Inh,SRC,5%
same,%Inh,SRMS,0%
same,%Inh,SRPK1,10%
same,%Inh,SRPK2,0%
CCc1nc(-c2cccc(C)c2)c(-c2ccnc(NCc3ccccc3)c2)s1,%Inh,[1],0%
same,%Inh,[2],0%
same,%Inh,[3],0%
same,%Inh,[4],2%
same,%Inh,[5],0%
same,%Inh,[6],53%
same,%Inh,S6K1,4%
same,%Inh,SBK1,0%
same,%Inh,SGK2,4%
same,%Inh,SGK3,0%
same,%Inh,SGK,2%
same,%Inh,SIK2,10%
same,%Inh,SIK,5%
same,%Inh,SLK,7%
same,%Inh,SNARK,0%
same,%Inh,SNRK,0%
same,%Inh,SRC,7%
same,%Inh,SRMS,1%
same,%Inh,SRPK1,1%
same,%Inh,SRPK2,0%
CN(C(=O)c1ccc(-c2cc(-c3c[nH]nc3-c3ccccn3)ccn2)cc1)C1CCOCC1 [GW810083],%Inh,[1],6%
same,%Inh,[2],20%
same,%Inh,[3],0%
same,%Inh,[4],16%
same,%Inh,[5],0%
same,%Inh,[6],53%
same,%Inh,S6K1,0%
same,%Inh,SBK1,0%
same,%Inh,SGK2,8%
same,%Inh,SGK3,0%
same,%Inh,SGK,18%
same,%Inh,SIK2,0%
same,%Inh,SIK,0%
same,%Inh,SLK,0%
same,%Inh,SNARK,0%
same,%Inh,SNRK,0%
same,%Inh,SRC,0%
same,%Inh,SRMS,0%
same,%Inh,SRPK1,0%
same,%Inh,SRPK2,14%
COCCNC(=O)c1ccc(-c2cc(C(=O)NC3CC3)cc(F)c2C)cc1 [GW868318],%Inh,[1],40%
same,%Inh,[2],29%
same,%Inh,[3],16%
same,%Inh,[4],0%
same,%Inh,[5],41%
same,%Inh,[6],0%
same,%Inh,S6K1,29%
same,%Inh,SBK1,48%
same,%Inh,SGK2,20%
same,%Inh,SGK3,21%
same,%Inh,SGK,36%
same,%Inh,SIK2,0%
same,%Inh,SIK,6%
same,%Inh,SLK,0%
same,%Inh,SNARK,16%
same,%Inh,SNRK,16%
same,%Inh,SRC,23%
same,%Inh,SRMS,24%
same,%Inh,SRPK1,7%
same,%Inh,SRPK2,0%
N#Cc1c(N2CCOCC2)sc(-c2ccn[nH]2)c1-c1ccc(Cl)cc1,%Inh,[1],9%
same,%Inh,[2],0%
same,%Inh,[3],13%
same,%Inh,[4],2%
same,%Inh,[5],2%
same,%Inh,[6],10%
same,%Inh,S6K1,7%
same,%Inh,SBK1,35%
same,%Inh,SGK2,23%
same,%Inh,SGK3,8%
same,%Inh,SGK,23%
same,%Inh,SIK2,4%
same,%Inh,SIK,13%
same,%Inh,SLK,17%
same,%Inh,SNARK,5%
same,%Inh,SNRK,12%
same,%Inh,SRC,0%
same,%Inh,SRMS,0%
same,%Inh,SRPK1,0%
same,%Inh,SRPK2,0%
O=C(NCCCN1CCOCC1)c1cccc(Nc2nccc(Nc3ccc(Oc4ccccc4)cc3)n2)c1 [GW663929],%Inh,[1],0%
same,%Inh,[2],11%
same,%Inh,[3],7%
same,%Inh,[4],10%
same,%Inh,[5],0%
same,%Inh,[6],20%
same,%Inh,S6K1,0%
same,%Inh,SBK1,1%
same,%Inh,SGK2,12%
same,%Inh,SGK3,19%
same,%Inh,SGK,1%
same,%Inh,SIK2,12%
same,%Inh,SIK,68%
same,%Inh,SLK,8%
same,%Inh,SNARK,22%
same,%Inh,SNRK,0%
same,%Inh,SRC,81%
same,%Inh,SRMS,97.5%
same,%Inh,SRPK1,25%
same,%Inh,SRPK2,19%
